Reference: PubChem BioAssay (NCI)
This is part of a sample that, as a whole, favours compounds with a hit. Of some 79,000 tested, about 15% had one in any assay. A number with no mark means an inactive call. Calls of active or inactive are those of the source. Rule as the data show it: active = growth inhibition above about 70%; inactive = the rest.

Legend:
[1] = NCI Yeast Anticancer Drug Screen. Data for the rad50 strain (AID 155);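 also: 0% = growth of vehicle-only cultures of the same strain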; conditions: S. cerevisiae rad50 strain growth inhibition, active compounds read high
In short: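 A DNA repair-deficient yeast mutant serves as the test organism; compound-induced growth inhibition is calculated against vehicle-treated cells.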

[2] = NCI Yeast Anticancer Drug Screen. Data for the mec2-1 strain (AID 157); conditions: S. cerevisiae mec2-1 strain, active compounds read high
In short: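 Cells of the genetically defined mec2-1 yeast strain are incubated with test compound. Inhibition of growth is calculated against vehicle-treated controls.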

[3] = NCI Yeast Anticancer Drug Screen. Data for the sgs1 mgt1 strain (AID 161);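 also: 0% = growth of cultures given vehicle only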; conditions: S. cerevisiae sgs1 mgt1 strain, active compounds read high
In short: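 Genetically altered yeast, compound exposure, growth inhibition relative to vehicle.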

[4] = NCI Yeast Anticancer Drug Screen. Data for the cln2 rad14 strain (AID 165);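 also: 0% = growth equal to vehicle treated cultures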; conditions: S. cerevisiae cln2 rad14 strain, active compounds read high
In short: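 The screen exposed genetically defined yeast (cln2 rad14) to test compounds and scored growth inhibition relative to vehicle-treated controls.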

[5] = NCI Yeast Anticancer Drug Screen. Data for the bub3 strain (AID 167); conditions: S. cerevisiae bub3 mutant strain, active compounds read high
In short: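 Inhibition values come from growth of compound-treated mutant yeast normalised to vehicle-treated controls.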

[6] = NCI Yeast Anticancer Drug Screen. Data for the mlh1 rad18 strain (AID 175); conditions: S. cerevisiae mlh1 rad18 strain growth inhibition, active compounds read high
In short: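 Compound-treated yeast growth, normalised to vehicle controls. Strain bears defined DNA repair mutations.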

[7] = at 5.0 µM (retest, dose inferred, filed as 0.5)
[8] = at 50.0 µM (retest, dose inferred, filed as 5.0)

Compound | growth inhibition [1, 7] | growth inhibition [1, 8] | growth inhibition ([1]; at 50.0 µM) | growth inhibition [2, 7] | growth inhibition [2, 8] | growth inhibition ([2]; at 50.0 µM) | growth inhibition [3, 7] | growth inhibition [3, 8] | growth inhibition ([3]; at 50.0 µM) | growth inhibition [4, 7] | growth inhibition [4, 8] | growth inhibition ([4]; at 50.0 µM) | growth inhibition [5, 7] | growth inhibition [5, 8] | growth inhibition ([5]; at 50.0 µM) | growth inhibition [6, 7] | growth inhibition [6, 8] | growth inhibition ([6]; at 50.0 µM)
CC(=O)Oc1c(-c2ccccc2)cc([N+](=O)[O-])cc1[N+](=O)[O-] | 13% | 93% (active) | 95.8% (active) | 19% | 93% (active) | 93.5% (active) | 31% | 88% (active) | 93.6% (active) | 17% | 59% | 74.4% (active) | 24% | 65% | 94.5% (active) | 54% | 97% (active) | 91.7% (active)
CCOC(=O)C(/C=N\C(=S)Nc1ccc(Cl)c(Cl)c1)=C(/O)c1ccccc1 | 2% | 58% | 83.3% (active) | -3% | 45% | 69% | 11% | 38% | 75.5% (active) | -8% | 45% | 78.6% (active) | 12% | 35% | 78.4% (active) | -9% | 49% | 81.2% (active)
CCCSc1ncnc2nc(C)[nH]c12 | -1% | -1% | 6.9% | 3% | -7% | -14.5% | -2% | -3% | 2.25% | 0% | -1% | 39.6% | -1% | -6% | 1.85% | 0% | 0% | -8.25%
Nc1c(-c2ccc(Cl)cc2)[n+]([O-])c2ccccc2[n+]1[O-] | -16% | 4% | 19.2% | -8% | -10% | 13.2% | 1% | -10% | 34.4% | 24% | 11% | 47.7% | -3% | 11% | 8.45% | 15% | 6% | 37.2%
CN=C(N)NN=C(c1ccc(Cl)cc1)c1ccc(Cl)cc1 | 32% | 99% (active) | 87.8% (active) | 30% | 99% (active) | 91.2% (active) | 51% | 99% (active) | 87.5% (active) | 48% | 98% (active) | 85% (active) | 52% | 99% (active) | 83.2% (active) | 25% | 98% (active) | 92.4% (active)
CCOC(=O)C(Cc1cn(S(=O)(=O)c2ccccc2)c2ccccc12)(NC(C)=O)C(=O)OCC | -2% | 17% | 61.8% | -11% | 14% | 17.3% | 8% | 30% | 70% (active) | 15% | 33% | -3.35% | -9% | 21% | 67.7% | 5% | 35% | 75.5% (active)
Cc1occc1C(=S)Nc1ccc(Cl)c(/C=N/OC(C)C)c1 | 12% | 83% (active) | 77.5% (active) | 13% | 77% (active) | 59.2% | 13% | 80% (active) | 71.3% (active) | 24% | 81% (active) | 75.6% (active) | 22% | 86% (active) | 73.5% (active) | 17% | 91% (active) | 77.8% (active)
CC1(C)OC2C(COC(c3ccccc3)(c3ccccc3)c3ccccc3)OC(n3ccc(=O)[nH]c3=O)C2O1 (configuration not stated) | 57% | 92% (active) | 75.9% (active) | 35% | 96% (active) | 53.6% | 43% | 56% | 75.3% (active) | 28% | 75% (active) | 52.1% | 42% | 94% (active) | 72.6% (active) | 52% | 95% (active) | 70.5% (active)
Cc1c(N)nc(C(CC(N)=O)NCC(N)C(N)=O)nc1C(=O)NC(C(=O)NC(C)C(O)C(C)C(=O)NC(C(=O)NCCc1nc(-c2nc(C(=O)NCCCNCCCc3ccccn3)cs2)cs1)C(C)O)C(OC1OC(CO)C(O)C(O)C1OC1OC(CO)C(O)C(OC(N)=O)C1O)c1cnc[nH]1 (configuration not stated) | 98% (active) | 99% (active) | 92.6% (active) | 97% (active) | 99% (active) | 93.4% (active) | 98% (active) | 99% (active) | 93.7% (active) | 90% (active) | 98% (active) | 90.3% (active) | 97% (active) | 98% (active) | 93.3% (active) | 98% (active) | 99% (active) | 92% (active)
